# Measurements taken from PubChem BioAssay (NCATS).
# Records with an inconclusive call do not appear. Active and inactive are the calls of the source. Calls come from the whole dose curve; as a rule, active = well fitted cell-killing curve with a large enough effect; inconclusive = small, poorly fitted or top-dose-only effect; inactive = no such curve, though single readings can be large or run the other way.
# Assay: qHTS of pediatric cancer cell lines to identify multiple opportunities for drug repurposing: Primary screen for OHS-50 cells (AID 1347103); note: nearly all actives have a fitted effect of over 40% in size
# Details: OHS-50 osteosarcoma viability, CellTiter-Glo luminescence, 48 h; series mostly up to 57.3 µM
# Method in brief: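 Cells (500-1,000/well) rested 5 h, then received compounds for 48 h; metabolically active cells were measured by CellTiter-Glo luminescence. Final concentrations spanned up to 46 µM (MIPE, 11-point) or 0.59 nM-46 µM (NPC, 8-point) in primary screens, 11-point in follow-ups.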
# Potency is the fitted concentration of half-maximal effect.
row,Compound,Potency
1,COc1cc(OC)cc(-c2ccc3ncc4ccc(=O)n(-c5ccc(N6CCNCC6)c(C(F)(F)F)c5)c4c3c2)c1,4.32 µM (active)
2,CN(N=O)C(=O)N[C@H]1C(O)OC(CO)[C@@H](O)[C@H]1O (stereo partly specified),inactive
3,COc1cc(N2CCC(C(N)=O)CC2)ccc1Nc1nc(N)c(Cl)c(Nc2ccccc2S(=O)(=O)C(C)C)n1,0.0611 µM (active)
4,C[C@H](CCC(=O)O)[C@H]1CCC2C3C[C@H](O)[C@@H]4C[C@H](O)CC[C@]4(C)C3CC[C@@]21C (stereo partly specified),inactive
5,CC(C)[C@H](CO)Nc1nc(Nc2cccc(Cl)c2)c2ncn(C(C)C)c2n1,13.7 µM (active)
6,CC(C)NC[C@@H](C(=O)N1CCN(c2ncnc3c2[C@H](C)C[C@H]3O)CC1)c1ccc(Cl)cc1,0.193 µM (active)
7,O=C1NC(O)CCN1[C@@H]1O[C@H](CO)[C@H](O)[C@H]1O (stereo partly specified),inactive
8,CCN(CC)Cc1ccc2cc(COC(=O)Nc3ccc(C(=O)NO)cc3)ccc2c1,0.863 µM (active)
9,COc1ccc(S(=O)(=O)Nc2cccnc2Nc2ccc(O)cc2)cc1,0.306 µM (active)
10,CNC(=O)c1cccc(-c2ccc3c(N4CCOC[C@H]4C)nc(N4CCOC[C@H]4C)nc3n2)c1,0.0685 µM (active)
11,NC1=N[C@H]2[C@H](CS[C@H]2CCCCC(=O)O)N1,inactive
12,Cn1cnc(=N)c2[nH]cnc21,0.109 µM (active)
13,O=C(NC1CC1)c1cccc(-c2ccc3c(NC(=O)C4CC4)n[nH]c3c2)c1,3.85 µM (active)
14,CN[C@@H]1C[C@H]2O[C@@](C)([C@H]1OC)n1c3ccccc3c3c4c(c5c6ccccc6n2c5c31)C(=O)N[C@H]4O,0.217 µM (active)
15,CN(CC(=O)N(Cc1ccc(C2CCCCC2)cc1)c1ccc(C(=O)O)c(O)c1)S(=O)(=O)c1c(F)c(F)c(F)c(F)c1F,21.7 µM (active)
16,COc1cc2c(Nc3ccc(Cl)c(Cl)c3F)ncnc2cc1OCC1C[C@@H]2CN(C)C[C@H]2C1,4.85 µM (active)
17,Oc1ccc([C@@H]2Oc3ccc(O)cc3[C@@H]3CCC[C@@H]32)cc1,24.3 µM (active)
18,FC(F)c1nc2ccccc2n1-c1nc(N2CCOCC2)nc(N2CCOCC2)n1,0.0769 µM (active)
19,C=C1C(=CC=C2CCC[C@]3(C)[C@@H]([C@H](C)CCCC(C)(C)O)CC[C@@H]23)C[C@@H](O)C[C@@H]1O,7.69 µM (active)
20,COc1cc(C)c(C=CC(C)=CC=CC(C)=CC(=O)O)c(C)c1C,1.72 µM (active)
21,NC(=O)c1ncn([C@@H]2O[C@H](CO)[C@@H](O)[C@@H]2O)c1O,inactive
22,COc1cccc2c1C(=O)c1c(O)c3c(c(O)c1C2=O)C[C@@](O)(C(C)=O)C[C@H]3O[C@H]1C[C@H](N)[C@H](O)[C@H](C)O1,0.344 µM (active)
23,O=C(Nc1cccc(Nc2ncc(Br)c(NCCc3cnc[nH]3)n2)c1)N1CCCC1,17.2 µM (active)
24,CC(C)OC(=O)[C@H](C)N[P@](=O)(OC[C@H]1O[C@@H](n2ccc(=O)[nH]c2=O)[C@](C)(F)[C@H]1O)Oc1ccccc1,inactive
25,CC(=O)NC(CS)C(=O)O (stereo unspecified),inactive
26,O=C1NC(=O)C(=Cc2ccc3nccc(-c4ccncc4)c3c2)S1,0.0385 µM (active)
